# According to paper PMC7862700, “An all-to-all approach to the identification of sequence-specific readers for epigenetic DNA modifications on cytosine”:
# Assays:
# Test in all cases: DAPPL (digital affinity profiling via proximity ligation, sequencing); 10 mM Tris-HCl pH 7.5, 50 mM NaCl, 1 mM DTT, 4% glycerol, room temperature, 30 min; GST-TFs on glutathione beads, 16-mer random dsDNA library, 0.1% formaldehyde crosslink after washing; high values mean tight binding
# Conditions in all cases: protein: recombinant; tags: N-terminal GST; dsDNA, one strand shown
# FLI1 = target: T1, FLI1 (Homo sapiens, UniProt Q01543 1-452)
# T1 sequence: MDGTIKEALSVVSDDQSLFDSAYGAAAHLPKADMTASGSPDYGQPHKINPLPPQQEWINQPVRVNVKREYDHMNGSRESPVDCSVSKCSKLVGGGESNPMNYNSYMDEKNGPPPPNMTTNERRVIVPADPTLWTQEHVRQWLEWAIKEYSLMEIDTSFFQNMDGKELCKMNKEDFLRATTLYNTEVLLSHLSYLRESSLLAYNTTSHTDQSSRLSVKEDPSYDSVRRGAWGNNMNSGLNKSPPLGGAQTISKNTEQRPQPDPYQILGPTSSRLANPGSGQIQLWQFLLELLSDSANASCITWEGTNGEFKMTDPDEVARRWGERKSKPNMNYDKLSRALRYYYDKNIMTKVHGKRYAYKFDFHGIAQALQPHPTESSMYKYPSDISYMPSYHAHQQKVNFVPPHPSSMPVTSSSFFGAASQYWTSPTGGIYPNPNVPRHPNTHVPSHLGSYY
# Summary of the method: (§1)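 Pools were built from human transcription factors expressed in yeast as GST fusions, captured on glutathione beads and DNA-barcoded, along with a tag-only sample. Incubation with 200 nmole of a 16-mer random double-stranded DNA library lasted 30 min at room temperature in Tris/NaCl/DTT/glycerol buffer, and was followed by washing, 0.1% formaldehyde crosslinking, proximity ligation, PCR amplification and Illumina NextSeq500 sequencing. Binding signal is the quotient of each hexamer's read frequency for a factor and its frequency for the tag-only sample.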
# ELK1 = target: T2, ELK1 (Homo sapiens, UniProt P19419 1-428)
# T2 sequence: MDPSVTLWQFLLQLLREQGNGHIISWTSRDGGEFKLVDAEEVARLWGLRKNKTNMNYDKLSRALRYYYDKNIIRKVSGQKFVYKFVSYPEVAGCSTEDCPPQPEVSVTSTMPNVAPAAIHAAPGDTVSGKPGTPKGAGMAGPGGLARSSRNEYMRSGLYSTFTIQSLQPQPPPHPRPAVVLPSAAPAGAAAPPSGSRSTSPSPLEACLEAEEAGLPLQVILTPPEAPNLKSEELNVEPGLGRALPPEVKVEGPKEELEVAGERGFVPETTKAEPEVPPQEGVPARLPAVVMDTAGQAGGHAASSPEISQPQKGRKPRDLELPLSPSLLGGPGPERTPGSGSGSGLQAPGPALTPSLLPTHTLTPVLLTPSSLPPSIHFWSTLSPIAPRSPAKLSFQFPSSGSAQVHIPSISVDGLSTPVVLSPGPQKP
# Summary of the method: as §1
# GABPA = target: T3, GABPA (Homo sapiens, UniProt Q06546 1-454)
# T3 sequence: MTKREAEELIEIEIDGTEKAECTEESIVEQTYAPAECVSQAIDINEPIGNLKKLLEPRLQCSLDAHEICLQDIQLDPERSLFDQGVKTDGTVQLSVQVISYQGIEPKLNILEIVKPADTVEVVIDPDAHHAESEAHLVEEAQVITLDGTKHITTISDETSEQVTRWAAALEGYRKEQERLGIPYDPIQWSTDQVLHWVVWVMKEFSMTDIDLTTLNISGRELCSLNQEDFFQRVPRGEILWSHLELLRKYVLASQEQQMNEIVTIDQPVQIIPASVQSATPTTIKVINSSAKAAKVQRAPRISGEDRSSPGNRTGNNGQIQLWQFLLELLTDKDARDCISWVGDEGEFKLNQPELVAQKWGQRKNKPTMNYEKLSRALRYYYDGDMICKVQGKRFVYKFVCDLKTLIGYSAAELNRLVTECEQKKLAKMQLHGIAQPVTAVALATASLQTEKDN
# Summary of the method: as §1
# ERG = target: T4, ERG (Homo sapiens, UniProt P11308 1-479)
# T4 sequence: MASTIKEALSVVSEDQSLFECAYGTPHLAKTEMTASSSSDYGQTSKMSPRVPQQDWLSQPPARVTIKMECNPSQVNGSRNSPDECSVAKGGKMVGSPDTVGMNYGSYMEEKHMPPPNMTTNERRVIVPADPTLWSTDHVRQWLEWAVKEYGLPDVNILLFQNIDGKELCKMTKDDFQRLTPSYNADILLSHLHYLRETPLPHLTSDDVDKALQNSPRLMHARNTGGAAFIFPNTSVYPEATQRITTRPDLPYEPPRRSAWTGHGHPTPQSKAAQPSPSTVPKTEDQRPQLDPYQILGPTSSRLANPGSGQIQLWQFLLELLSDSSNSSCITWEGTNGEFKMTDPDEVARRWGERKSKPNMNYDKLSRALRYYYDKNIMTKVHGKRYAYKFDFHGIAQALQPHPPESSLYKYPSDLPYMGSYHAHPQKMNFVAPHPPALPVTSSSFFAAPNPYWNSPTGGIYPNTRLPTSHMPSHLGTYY
# Summary of the method: as §1
# ELF1 = ELF1 (Homo sapiens, UniProt P32519 1-619)
# Sequence of ELF1 (P32519 whole entry): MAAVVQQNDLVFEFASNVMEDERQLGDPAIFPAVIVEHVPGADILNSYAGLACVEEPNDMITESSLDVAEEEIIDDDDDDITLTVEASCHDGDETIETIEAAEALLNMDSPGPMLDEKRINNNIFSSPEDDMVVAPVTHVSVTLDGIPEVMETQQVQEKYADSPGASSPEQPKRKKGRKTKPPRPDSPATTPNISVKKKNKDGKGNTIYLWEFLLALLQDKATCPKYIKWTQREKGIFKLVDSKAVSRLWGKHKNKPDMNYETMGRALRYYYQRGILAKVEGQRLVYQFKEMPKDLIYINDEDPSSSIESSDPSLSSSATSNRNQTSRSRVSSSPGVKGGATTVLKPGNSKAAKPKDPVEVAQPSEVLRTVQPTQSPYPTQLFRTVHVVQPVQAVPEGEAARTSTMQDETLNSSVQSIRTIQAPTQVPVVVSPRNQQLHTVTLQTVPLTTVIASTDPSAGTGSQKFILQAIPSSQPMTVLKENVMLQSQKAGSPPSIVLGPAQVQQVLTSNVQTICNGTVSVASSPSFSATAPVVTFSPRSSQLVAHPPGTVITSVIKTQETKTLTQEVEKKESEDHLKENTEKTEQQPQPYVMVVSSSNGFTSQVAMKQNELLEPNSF
# Summary of the method: as §1
# EHF = target: T5, EHF (Homo sapiens, UniProt Q9NZC4 1-300)
# T5 sequence: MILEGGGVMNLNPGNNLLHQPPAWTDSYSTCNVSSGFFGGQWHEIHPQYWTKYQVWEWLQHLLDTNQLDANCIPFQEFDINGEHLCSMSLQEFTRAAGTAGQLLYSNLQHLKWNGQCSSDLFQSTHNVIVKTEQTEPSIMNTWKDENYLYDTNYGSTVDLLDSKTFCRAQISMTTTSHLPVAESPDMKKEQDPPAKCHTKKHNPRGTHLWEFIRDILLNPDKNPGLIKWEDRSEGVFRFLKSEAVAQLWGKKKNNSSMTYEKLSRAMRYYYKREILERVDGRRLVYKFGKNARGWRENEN
# Summary of the method: as §1
# SPI1 = SPI1 (Homo sapiens, UniProt P17947 1-270)
# Summary of the method: as §1
# SPIB = SPIB (Homo sapiens, UniProt Q01892 1-262)
# Sequence of SPIB (Q01892 whole entry): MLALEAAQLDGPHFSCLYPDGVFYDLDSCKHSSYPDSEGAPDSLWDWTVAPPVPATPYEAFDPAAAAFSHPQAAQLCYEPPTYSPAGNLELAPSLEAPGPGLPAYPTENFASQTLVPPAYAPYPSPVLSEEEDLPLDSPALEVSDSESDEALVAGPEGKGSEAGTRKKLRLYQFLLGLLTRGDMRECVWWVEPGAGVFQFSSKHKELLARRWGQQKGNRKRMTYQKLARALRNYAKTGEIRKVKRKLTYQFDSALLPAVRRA
# Summary of the method: as §1
# ELK3 = target: T6, ELK3 (Homo sapiens, UniProt P41970 1-407)
# T6 sequence: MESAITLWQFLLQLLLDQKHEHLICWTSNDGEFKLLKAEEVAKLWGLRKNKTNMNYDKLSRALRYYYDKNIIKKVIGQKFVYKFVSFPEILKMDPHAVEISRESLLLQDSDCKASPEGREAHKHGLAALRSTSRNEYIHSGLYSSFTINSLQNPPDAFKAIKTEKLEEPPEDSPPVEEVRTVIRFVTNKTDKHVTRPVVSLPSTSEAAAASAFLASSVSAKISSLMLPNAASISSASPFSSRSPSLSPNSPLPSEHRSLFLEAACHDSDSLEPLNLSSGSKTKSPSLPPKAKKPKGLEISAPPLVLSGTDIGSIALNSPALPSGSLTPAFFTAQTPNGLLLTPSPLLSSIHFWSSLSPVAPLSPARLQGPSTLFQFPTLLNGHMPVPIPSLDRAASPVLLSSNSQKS
# Summary of the method: as §1
# FEV = target: T7, FEV (Homo sapiens, UniProt Q99581 1-238)
# T7 sequence: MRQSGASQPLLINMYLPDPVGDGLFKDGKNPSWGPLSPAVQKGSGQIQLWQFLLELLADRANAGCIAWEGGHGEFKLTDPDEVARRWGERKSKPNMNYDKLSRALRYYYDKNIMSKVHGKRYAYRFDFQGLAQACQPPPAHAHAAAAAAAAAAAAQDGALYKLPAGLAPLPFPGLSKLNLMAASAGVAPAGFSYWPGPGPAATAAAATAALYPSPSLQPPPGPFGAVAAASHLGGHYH
# Summary of the method: as §1
# ETV5 = ETV5 (Homo sapiens, UniProt P41161 1-510)
# Sequence of ETV5 (P41161 whole entry): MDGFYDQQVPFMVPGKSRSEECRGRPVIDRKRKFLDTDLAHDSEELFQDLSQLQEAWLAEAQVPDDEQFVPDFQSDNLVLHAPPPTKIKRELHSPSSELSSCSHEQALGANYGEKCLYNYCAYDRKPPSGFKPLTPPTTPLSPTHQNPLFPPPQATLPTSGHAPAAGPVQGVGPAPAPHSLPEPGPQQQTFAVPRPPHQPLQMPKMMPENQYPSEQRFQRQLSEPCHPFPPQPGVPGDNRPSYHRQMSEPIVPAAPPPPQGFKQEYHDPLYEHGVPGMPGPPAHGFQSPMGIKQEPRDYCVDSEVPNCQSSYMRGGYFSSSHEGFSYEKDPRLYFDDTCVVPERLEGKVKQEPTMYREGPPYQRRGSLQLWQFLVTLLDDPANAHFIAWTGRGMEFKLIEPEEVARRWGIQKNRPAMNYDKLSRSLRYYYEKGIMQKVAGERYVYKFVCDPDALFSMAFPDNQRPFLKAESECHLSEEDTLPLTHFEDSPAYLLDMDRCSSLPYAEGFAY
# Summary of the method: as §1
# SPIC = target: T8, SPIC (Homo sapiens, UniProt Q8N5J4 1-248)
# T8 sequence: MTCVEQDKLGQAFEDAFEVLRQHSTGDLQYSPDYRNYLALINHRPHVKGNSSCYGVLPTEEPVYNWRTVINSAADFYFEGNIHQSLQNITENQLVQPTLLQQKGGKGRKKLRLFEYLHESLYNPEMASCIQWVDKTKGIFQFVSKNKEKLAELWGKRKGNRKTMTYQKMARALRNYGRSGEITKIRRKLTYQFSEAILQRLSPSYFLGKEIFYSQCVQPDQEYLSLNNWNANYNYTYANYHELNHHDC
# Summary of the method: as §1
# ELF4 = ELF4 (Homo sapiens, UniProt Q99607 1-663)
# Sequence of ELF4 (Q99607 whole entry): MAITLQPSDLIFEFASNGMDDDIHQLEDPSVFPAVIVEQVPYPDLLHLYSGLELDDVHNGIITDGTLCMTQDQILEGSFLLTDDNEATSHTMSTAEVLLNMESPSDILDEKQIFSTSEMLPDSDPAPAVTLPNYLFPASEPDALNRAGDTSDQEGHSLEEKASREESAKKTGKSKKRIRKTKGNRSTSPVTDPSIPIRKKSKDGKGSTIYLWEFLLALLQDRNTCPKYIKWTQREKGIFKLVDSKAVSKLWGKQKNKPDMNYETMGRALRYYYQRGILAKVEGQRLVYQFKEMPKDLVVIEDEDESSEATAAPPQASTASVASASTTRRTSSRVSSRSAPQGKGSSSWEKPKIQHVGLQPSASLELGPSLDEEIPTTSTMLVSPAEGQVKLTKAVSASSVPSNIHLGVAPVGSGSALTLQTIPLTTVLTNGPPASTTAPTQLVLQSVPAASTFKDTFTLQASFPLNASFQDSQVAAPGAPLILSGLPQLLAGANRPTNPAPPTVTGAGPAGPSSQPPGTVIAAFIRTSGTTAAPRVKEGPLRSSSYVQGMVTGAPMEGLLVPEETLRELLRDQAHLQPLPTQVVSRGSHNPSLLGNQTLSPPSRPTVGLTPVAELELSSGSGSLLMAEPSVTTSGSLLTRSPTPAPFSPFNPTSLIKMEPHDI
# Summary of the method: as §1
# ELK4 = target: T9, ELK4 (Homo sapiens, UniProt P28324-2 1-405)
# T9 sequence: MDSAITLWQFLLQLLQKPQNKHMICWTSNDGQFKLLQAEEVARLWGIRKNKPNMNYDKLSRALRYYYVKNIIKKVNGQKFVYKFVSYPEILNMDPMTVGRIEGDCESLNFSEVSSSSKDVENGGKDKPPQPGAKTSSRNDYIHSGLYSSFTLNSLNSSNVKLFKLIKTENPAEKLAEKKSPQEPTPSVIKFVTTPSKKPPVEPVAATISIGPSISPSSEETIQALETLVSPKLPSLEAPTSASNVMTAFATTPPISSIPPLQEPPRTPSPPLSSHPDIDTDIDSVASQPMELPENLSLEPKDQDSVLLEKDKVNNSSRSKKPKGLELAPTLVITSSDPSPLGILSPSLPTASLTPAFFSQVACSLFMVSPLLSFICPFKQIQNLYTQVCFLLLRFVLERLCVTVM
# Summary of the method: as §1
# ETV2 = target: T10, ETV2 (Homo sapiens, UniProt O00321 1-342)
# T10 sequence: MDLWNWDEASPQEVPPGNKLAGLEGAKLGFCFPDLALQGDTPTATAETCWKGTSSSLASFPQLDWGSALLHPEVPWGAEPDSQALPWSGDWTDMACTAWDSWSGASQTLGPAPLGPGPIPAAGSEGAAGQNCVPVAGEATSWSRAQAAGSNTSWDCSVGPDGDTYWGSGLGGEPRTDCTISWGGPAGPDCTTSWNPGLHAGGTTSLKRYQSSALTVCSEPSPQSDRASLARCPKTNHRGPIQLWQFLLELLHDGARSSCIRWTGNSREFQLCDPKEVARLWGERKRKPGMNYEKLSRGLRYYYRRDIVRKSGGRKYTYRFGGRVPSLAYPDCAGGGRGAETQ
# Summary of the method: as §1
# ELF3 = target: T11, ELF3 (Homo sapiens, UniProt P78545 1-371)
# T11 sequence: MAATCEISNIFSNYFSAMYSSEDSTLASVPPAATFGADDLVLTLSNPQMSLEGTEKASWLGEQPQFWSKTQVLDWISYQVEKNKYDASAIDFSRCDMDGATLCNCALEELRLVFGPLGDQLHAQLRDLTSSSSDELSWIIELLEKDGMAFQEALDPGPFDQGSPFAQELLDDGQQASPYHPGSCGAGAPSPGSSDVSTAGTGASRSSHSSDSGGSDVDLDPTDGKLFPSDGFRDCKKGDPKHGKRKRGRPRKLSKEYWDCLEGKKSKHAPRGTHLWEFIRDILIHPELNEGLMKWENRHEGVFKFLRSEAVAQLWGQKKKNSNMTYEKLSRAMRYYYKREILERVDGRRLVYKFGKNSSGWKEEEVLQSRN
# Summary of the method: as §1
# ETV1 = ETV1 (Homo sapiens, UniProt P50549 1-477)
# Sequence of ETV1 (P50549 whole entry): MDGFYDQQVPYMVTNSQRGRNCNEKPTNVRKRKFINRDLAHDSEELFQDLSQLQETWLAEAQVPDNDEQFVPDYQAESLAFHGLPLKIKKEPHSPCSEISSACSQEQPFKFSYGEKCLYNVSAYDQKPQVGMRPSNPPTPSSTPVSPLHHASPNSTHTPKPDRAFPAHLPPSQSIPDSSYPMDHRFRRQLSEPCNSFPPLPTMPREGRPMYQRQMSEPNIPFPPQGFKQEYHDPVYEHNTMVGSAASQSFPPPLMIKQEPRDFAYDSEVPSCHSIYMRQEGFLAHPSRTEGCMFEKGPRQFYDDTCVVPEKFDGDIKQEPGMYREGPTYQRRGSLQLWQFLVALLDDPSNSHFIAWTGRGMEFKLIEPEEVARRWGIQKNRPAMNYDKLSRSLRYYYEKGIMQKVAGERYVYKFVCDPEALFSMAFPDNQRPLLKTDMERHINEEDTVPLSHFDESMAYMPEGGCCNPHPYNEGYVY
# Summary of the method: as §1
sequence,measurement,setting,value
CCATAC,binding signal,FLI1,"1.23 fold enrichment (6-mer frequency, TF over GST control)"
same,binding signal,ELK1,"1.07 fold enrichment (6-mer frequency, TF over GST control)"
same,binding signal,GABPA,"1.16 fold enrichment (6-mer frequency, TF over GST control)"
same,binding signal,ERG,"1.08 fold enrichment (6-mer frequency, TF over GST control)"
same,binding signal,ELF1,"1.18 fold enrichment (6-mer frequency, TF over GST control)"
same,binding signal,EHF,"1.19 fold enrichment (6-mer frequency, TF over GST control)"
same,binding signal,SPI1,"1.18 fold enrichment (6-mer frequency, TF over GST control)"
same,binding signal,SPIB,"1.15 fold enrichment (6-mer frequency, TF over GST control)"
same,binding signal,ELK3,"1.2 fold enrichment (6-mer frequency, TF over GST control)"
same,binding signal,FEV,"1.16 fold enrichment (6-mer frequency, TF over GST control)"
same,binding signal,ETV5,"1.16 fold enrichment (6-mer frequency, TF over GST control)"
same,binding signal,SPIC,"1.13 fold enrichment (6-mer frequency, TF over GST control)"
same,binding signal,ELF4,"1.27 fold enrichment (6-mer frequency, TF over GST control)"
same,binding signal,ELK4,"1.14 fold enrichment (6-mer frequency, TF over GST control)"
same,binding signal,ETV2,"1.06 fold enrichment (6-mer frequency, TF over GST control)"
same,binding signal,ELF3,"1.06 fold enrichment (6-mer frequency, TF over GST control)"
same,binding signal,ETV1,"1.15 fold enrichment (6-mer frequency, TF over GST control)"
